According to PubChem BioAssay AID2108 (National Center for Advancing Translational Sciences (NCATS), 2009):
Results filed as inconclusive are left out. Activity calls are given as the source filed them. Calls come from the whole dose curve; as a rule, active = well fitted curve in the direction sought with a large enough effect; inconclusive = small, poorly fitted or top-dose-only effect, or effect the other way, or another doubt; inactive = no such curve, though single readings can be large or run the other way.

molecular target: Alpha-galactosidase A (Homo sapiens) (UniProt P06280); assay: Confirmation of Inhibitors of Human alpha-Galactosidase Using Spleen Homogenate; settings: alpha-galactosidase enzyme activity; series mostly up to 56.2 µM; activity change: at the top concentration; note: 0% is about no effect
Outline: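 AC50 values come from Hill-equation fits of normalised 4-methylumbelliferone fluorescence (365/440 nm, read after NaOH/glycine stop). Enzyme source: spleen homogenate; substrate 1 mM final; pH 5.0 citrate buffer; 40 min at 37C; compound titration 0.5 nM–58 uM.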

Sequence of Alpha-galactosidase A (Homo sapiens) (P06280 32-429 limits assumed): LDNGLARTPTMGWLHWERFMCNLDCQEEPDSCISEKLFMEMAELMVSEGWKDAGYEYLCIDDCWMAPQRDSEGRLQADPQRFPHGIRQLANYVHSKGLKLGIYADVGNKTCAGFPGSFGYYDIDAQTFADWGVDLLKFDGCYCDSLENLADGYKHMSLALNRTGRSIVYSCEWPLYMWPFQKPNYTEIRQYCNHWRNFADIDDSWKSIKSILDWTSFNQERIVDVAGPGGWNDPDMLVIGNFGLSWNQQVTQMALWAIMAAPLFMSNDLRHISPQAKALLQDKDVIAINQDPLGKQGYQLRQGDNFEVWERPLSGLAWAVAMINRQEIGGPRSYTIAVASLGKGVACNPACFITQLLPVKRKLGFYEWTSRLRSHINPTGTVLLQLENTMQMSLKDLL

Activity change, inactive:
CCNc1sc(C(=O)c2cccs2)c(N)c1-c1nc2ccccc2s1 5.31%, COc1ccc(/C=C/c2nnc(NC(=O)CSc3ccc(C)cc3)s2)cc1 23.5%, CCCCn1c(CN2CCN(c3cccc(Cl)c3)CC2)nc2c1c(=O)n(C)c(=O)n2C 0.243% [at 23.6 µM], Nc1c(NCCN2CCOCC2)c2ccccc2oc1=O -4.2%, O=C1c2cc(O)c(O)cc2S(=O)(=O)C1c1ccccc1 (configuration not stated) 0.148%, COc1cccc2ccc(/C=C/c3ccc4c(c3)OCO4)nc12 6.44%, Clc1cc2c(cc1/C=C/c1ccc3ccccc3n1)OCO2 9.14%, Cc1cc(C)c(C(=O)Cn2cnc3cc([N+](=O)[O-])ccc3c2=O)cc1C 11.1% [at 23.6 µM], CCOc1cc(/C=C2\SC(N)=NC2=O)ccc1O -4.17%, Cc1nnc(SCC(=O)Nc2ccc3c(c2)COC3=O)n1-c1ccccc1 0.342% [at 23.6 µM], O=C(O)c1cc(NCc2ccccc2)ccc1N1CCOCC1 -1.74%, COc1ccc(C(=O)N2CCn3c(C)ccc3C2C)cc1 (configuration not stated) -1.12%, N#CCCN1CCN(S(=O)(=O)c2ccc(S(=O)(=O)N3CCOCC3)cc2)CC1 6.75%, Cc1ccc(-c2nc3ncccn3c2Nc2ccc3c(c2)OCO3)o1 -5.26%, CCN1CCc2nc(NC(=O)CC(c3ccccc3)c3ccccc3)sc2C1 -4.56%, CCc1ccc(N=CC23c4ccccc4C(c4ccccc42)C2C(=O)N(c4ccc(OC)cc4)C(=O)C23)cc1 (configuration not stated) 1.98% [at 23.6 µM], CNc1ncnc2c1ncn2[C@H]1C[C@H](OP(=O)(O)O)[C@@H](COP(=O)(O)O)O1 -2.16% [at 287 µM], O=c1[nH]c2ccccc2nc1/C=C/c1ccc2c(c1)OCO2 5.28%, C=CCCCCCCCCCCCc1ccco1 -17.2% [at 287 µM], O=S(=O)(c1ccc(Cl)cc1)N1CCOCC1 5.93%, CN1CC=C2C(C#N)=C(N)C(C#N)(C#N)[C@H](c3cccc(Cl)c3)C2C1 (some centres not stated) -3.22% [at 23.6 µM], O=C(NCCCN1CCOCC1)c1cccs1 -1.58% [at 23.6 µM], O=C(O)Cc1sc(-c2cc3ccccc3oc2=O)nc1-c1ccc(Br)cc1 3.08%, CCc1sc(-c2cc3cccc(OC)c3oc2=O)nc1-c1ccccc1 7.38%, O=C(c1ccccc1)N1CCN(S(=O)(=O)c2ccccc2)CC1 12%, COc1ccc(OC)c(/C=C/C(=O)N(C)CC(=O)Nc2ccc(C)cc2)c1 11.4% [at 23.6 µM], COc1ccc(NC(=O)CC2Nc3cc(C)c(C)cc3NC2=O)c([N+](=O)[O-])c1 (configuration not stated) -2.6%, COc1ccc(-c2cc(=O)c(C(=O)c3ccc(C)cc3)n[nH]2)cc1 4.97% [at 23.6 µM], COCCSc1nc(N)c2c3c(sc2n1)CN(C)CC3 3.09%, C=CCN1CCc2c(cc(O)c(O)c2Cl)C(c2ccccc2)C1 (configuration not stated) 1.95%, O=S(=O)(c1ccccc1)N1CCN(Cc2ccccc2)CC1 -2.74%, COc1cccc2cc(-c3nc(-c4ccc(C)cc4)c(C)s3)c(=O)oc12 6.04%, O=C(O)c1cc2c(ccc3ccccc32)o1 -0.971% [at 23.6 µM], CC(=O)c1cccc(S(=O)(=O)N2CCOCC2)c1 0.973%, O=S(=O)(c1cccnc1)N1CCOCC1 5.38%, COc1ccc(Cc2nnc(NC(=O)CSc3ccc(Cl)cc3)s2)cc1 1.59%, COc1ccc(-c2nnc(NC(=O)CSc3ccc(Cl)cc3)s2)cc1 6.4%
